High-throughput results deposited in PubChem by The Scripps Research Institute Molecular Screening Center.
Most compounds without a hit are left out; they make up all but 3.5% or so of the library.
TEAD-YAP block = TEAD-YAP interaction inhibition; HEK-TIYL cells, TEAD-Gal4/YAP UAS-luciferase luminescence; inhibition, % at 9.12 µM; hit rate 1.4% among 640,000; in the data active = inhibition above about 32%;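 note: 0% = median of test compound wells and 100% = reference inhibitor wells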
FBW7 activator = human FBW7 E3 ligase activation, primary screen; hit rate 0.13% among 650,000; AlphaScreen FBW7–phospho-cyclin E peptide binding, activator screen; normalized activity (activation), % at 26.1 µM; Q969H0; in the data active = normalized activity above about 1.9%;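 note: purified mutant Fbw7 with reduced substrate affinity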
MITF primary = human MITF inhibition, primary screen. O75030. AlphaScreen MITF homodimerization, bead proximity signal. inhibition, % at 2.6 µM. hit rate 0.91% among 650,000. AID 1259374; in the data active = inhibition above about 50%;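 note: 0% = vehicle wells with protein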
GPR151 activ = activates the human receptor GPR151; PathHunter beta-arrestin GPR151 cells, luminescence; activation, % at 11.2 µM; hit rate 1% among 650,000; AID 1508602; in the data active = activation above about 4.9%;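 note: 0% = median of compound wells and 100% = cells with positive control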
GPR151 conf act = confirmation of human GPR151 activators; shares compounds with GPR151 activ; GPR151 PathHunter beta-arrestin cells, luminescence, 90 min; % of EA-reagent control over plate median; activation, % at 11.2 µM; 6,700 tested, under 10 active;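 active = mean percent activation across replicates above the confirmation screen cutoff of 4.91%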
GPR119 ag = activates human GPR119 in a GPR151 counter-screen. AID 1508611. activation, % at 11.2 µM. shares compounds with GPR151 activ. GPR119 PathHunter beta-arrestin cells, luminescence, 90 min; 0 = compound-well median, 100 = enzyme-acceptor control. hit rate 0.3% among 6,700;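 active = mean percent activation in the counterscreen above 29.09%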;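 note: counterscreen on off-target GPR119 to flag nonselective hits from the GPR151 activator screen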
Target sequence (Q8TDV5 whole entry, looked up): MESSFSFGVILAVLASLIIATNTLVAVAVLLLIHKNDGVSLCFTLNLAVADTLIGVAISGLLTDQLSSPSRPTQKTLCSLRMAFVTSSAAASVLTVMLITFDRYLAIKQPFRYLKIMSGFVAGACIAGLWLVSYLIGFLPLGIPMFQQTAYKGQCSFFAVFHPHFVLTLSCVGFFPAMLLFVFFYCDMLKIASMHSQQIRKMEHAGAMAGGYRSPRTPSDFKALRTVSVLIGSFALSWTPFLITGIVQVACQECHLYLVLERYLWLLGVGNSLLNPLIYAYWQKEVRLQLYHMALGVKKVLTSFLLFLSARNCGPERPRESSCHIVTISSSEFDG
Numbers without * were called inactive.

`COc1ccccc1NC(=O)CSc1nc(-c2cccc(C)c2)ns1` gave TEAD-YAP block 0, FBW7 activator 0, MITF primary 5 and GPR151 activ -4.
CCn1cc(CN2CCC(n3nccc3NC(=O)c3ccc(OC)cc3)CC2)cn1 was read as TEAD-YAP block 9, FBW7 activator 0, MITF primary 6, GPR151 activ 5.2*, GPR151 conf act -1 and GPR119 ag -20.
Screening C=CCOc1c(/C=C2/SC(=S)N(CCC(=O)O)C2=O)cccc1OC returned TEAD-YAP block -2, FBW7 activator -1, MITF primary -23 and GPR151 activ -1.
`CC(=O)c1cccc(S(=O)(=O)NC2CCCCC2)c1` gave TEAD-YAP block 7, FBW7 activator 0, MITF primary -6 and GPR151 activ 2.
O=Cc1cc(C(=O)O)cc2c1OCOC2 was read as TEAD-YAP block -4, FBW7 activator 0, MITF primary -7, GPR151 activ 11*, GPR151 conf act -1 and GPR119 ag -6.
`Cc1ccccc1-c1nc(-c2ccc(Cl)cc2)no1` gave TEAD-YAP block -11, FBW7 activator 0, MITF primary 1, GPR151 activ 5.1*, GPR151 conf act 0 and GPR119 ag -4.
COc1ccc2[nH]c3ccc([N+](=O)[O-])cc3c(=O)c2c1 was read as TEAD-YAP block 12, FBW7 activator 0, MITF primary -7, GPR151 activ 5.7*, GPR151 conf act 0 and GPR119 ag -5.
CCSCCOC(=O)C1=C(C)NC2=C(C(=O)CC(C)(C)C2)C1c1cc(Br)ccc1OC (configuration not stated) was read as TEAD-YAP block -1, FBW7 activator 0, MITF primary 4 and GPR151 activ 0.
Screening CCOC(=O)c1cccc(NC(=O)COc2ccc(C(C)C)c(C)c2)c1 returned TEAD-YAP block -11, FBW7 activator 1, MITF primary 10, GPR151 activ 5.0*, GPR151 conf act 0 and GPR119 ag 4.
Screening COc1ccc(C2=CC(c3cc(OC)c(OC)c(OC)c3)n3nnnc3N2)cc1 (configuration not stated) returned TEAD-YAP block 61*, FBW7 activator 0, MITF primary 16, GPR151 activ 7.3*, GPR151 conf act 0 and GPR119 ag -10.
`Cn1c(SCC(N)=O)nnc1-c1ccc2c(c1)OCO2` gave TEAD-YAP block 8, FBW7 activator 0, MITF primary -2, GPR151 activ 9.6*, GPR151 conf act 1 and GPR119 ag 9.
Screening CC(C)c1nnc2n1CCN(C(=O)c1cc(=O)c3ccccc3o1)CC2 returned TEAD-YAP block -22, FBW7 activator 0, MITF primary 3, GPR151 activ 7.3*, GPR151 conf act 1 and GPR119 ag 2.
Screening O=C(NC(=S)NCc1ccccc1)c1ccccc1F returned TEAD-YAP block 0, FBW7 activator 0, MITF primary -10, GPR151 activ 7.0*, GPR151 conf act 1 and GPR119 ag 0.
`CCOC(=O)C1=CN(Cc2ccc(F)cc2)C=C(C(=O)OCC)C1c1ccc(OCc2ccccc2)c(OC)c1` gave TEAD-YAP block 1, FBW7 activator 0, MITF primary -26, GPR151 activ 14*, GPR151 conf act 0 and GPR119 ag 7.
Screening Cc1cc(C)n(-c2ccc(N3CCN(C(=O)COc4ccccc4)CC3)nn2)n1 returned TEAD-YAP block 3, FBW7 activator 1, MITF primary 17 and GPR151 activ -1.
CCOC(=O)C1CCN(C(=O)c2cc3c(=O)[nH]c4ccccc4c3s2)CC1 was read as TEAD-YAP block -2, FBW7 activator 0, MITF primary 1 and GPR151 activ -1.
For CCC(=O)N(CC(=O)Nc1sc2c(c1C(N)=O)CCCC2)Cc1ccc(F)cc1 the results were TEAD-YAP block -5, FBW7 activator 0, MITF primary -2 and GPR151 activ -1.
COc1cccc(C2=N/C(=C\c3cn(C(C)=O)c4ccccc34)C(=O)O2)c1 was read as TEAD-YAP block 5, FBW7 activator 0, MITF primary 2, GPR151 activ 7.5*, GPR151 conf act 0 and GPR119 ag 8.
